We go through 17 molecules from the supplement of paper PMC7057948, “A genome-wide approach for identification and characterisation of metabolite-inducible systems” (Nature Communications, 2020).

The assay concerns KynR/P_H16_RS14030 L-kynurenine biosensor (pEH136). Kind of assay: relative induction of RFP reporter vs primary effector; higher = stronger activation. The note with it: inducer concentration 5 mM; 6 h; Cupriavidus necator H16; minimal medium + 0.4% gluconate. How it is done:
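Orthogonality screen of 21 primary inducers against 21 transcription factor/inducible promoter–mRFP biosensors in C. necator H16 in minimal medium, robotic 96-well format, 5 mM inducer, 30 °C. OD-normalised RFP fluorescence was read 6 h later and expressed as relative induction (%) = 100 × (FL compound − FL uninduced)/(FL primary inducer − FL uninduced); mean of n=4. Cognate pairs (100% by definition) omitted.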
`O=C(O)c1ccccc1` [benzoate]: the “relative induction of RFP reporter” value was -0.112%.

Regarding `O=c1[nH]c(=O)c2nc[nH]c2[nH]1` [xanthine], the “relative induction of RFP reporter” value came to 0.0316%.

As for `O=C(O)C(O)C(O)C(=O)O` (configuration not stated) [tartrate], the “relative induction of RFP reporter” value stood at 0.0585%.

Take `CC(=O)C(C)O` (configuration not stated) [acetoin]: the “relative induction of RFP reporter” value was determined as 0.0145%.

Regarding `N[C@@H](Cc1ccccc1)C(=O)O` [L-phenylalanine], the “relative induction of RFP reporter” value came to 1.98%.

`O=C(O)CCO` [3-hydroxypropanoate]: the “relative induction of RFP reporter” value is -0.395%.

`OC1OC[C@H](O)[C@H](O)[C@H]1O` (mixture of isomers) [L-arabinose]: the “relative induction of RFP reporter” value was 0.181%.

On to `NCCC(=O)O` [β-alanine], for which the “relative induction of RFP reporter” value was -0.589%.

Turning to `O=C(O)C(=O)c1ccccc1` [phenylglyoxylate], the “relative induction of RFP reporter” value stood at 0.112%.

For `O=C(O)c1ccc(O)c(O)c1` [3,4-dihydroxybenzoate], the “relative induction of RFP reporter” value was 0.138%.

As for `N[C@@H](Cc1ccc(O)cc1)C(=O)O` [L-tyrosine], the “relative induction of RFP reporter” value was determined as 0.164%.

As for `C=C(CC(=O)O)C(=O)O` [itaconate], the “relative induction of RFP reporter” value is -0.472%.

On to `O=C(O)c1ccccc1O` [salicylate], for which the “relative induction of RFP reporter” value was -0.248%.

As to `O=C(O)C1CCCCC1` [cyclohexane-1-carboxylate], the “relative induction of RFP reporter” value came out at 0.977%.

For the molecule `O=C(O)CS(=O)(=O)O` [sulfonatoacetate], the “relative induction of RFP reporter” value is 0.55%.

In the case of `O=CO` [formate], the “relative induction of RFP reporter” value is 0.482%.

`C=CC(=O)O` [acrylate]: the “relative induction of RFP reporter” value came out at 0.406%.
